Screening data (PubChem BioAssay)
Rows were chosen to be rich in hits. Some 4.7% of all compounds tested hit in one or more screens of this group.
SKKanGAS inh: S. pyogenes SKKanGAS growth inhibitors in kanamycin, primary screen, streptokinase expression inhibitor project, SKKanGAS strain, BacTiter-Glo luminescence | 6 h | inhibition, % at 7.5 µM | 1.3% of 300,000 active;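 active means mean replicate score, as percent of positive control median, at least 50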;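 further: strain carries kanamycin resistance gene driven by streptokinase promoter and grows in 40 µg/ml kanamycin; loss of luminescence reflects streptokinase promoter inhibition or plain growth inhibition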
tim10-1 inh: growth inhibitors of tim10-1 mutant yeast, primary screen, luminescence, uHTS. 2.2% of 330,000 active. S. cerevisiae tim10-1 ts strain growth, BacTiter-Glo, 24 h. inhibition, % at 20 µM. AID 463190, 2010;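 active means inhibition of at least 40%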;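 further: mutant grown at 25 °C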
tim23-1 inh: growth inhibitors of tim23-1 mutant yeast, primary screen, luminescence, uHTS | S. cerevisiae tim23-1 growth, BacTiter-Glo luminescence, 24 h | inhibition, % at 20 µM | 1.3% of 330,000 active;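 active means growth inhibition of the mutant yeast at or above 50%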;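 further: temperature-sensitive mutant grown at 25 °C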
PfHsp90 yeast 2: growth inhibition of PfHsp90-expressing yeast, primary screen, antimalarial PfHsp90 inhibitor project, S. cerevisiae, BacTiter-Glo luminescence, single point, set 2; inhibition, % at 9.4 µM; BacTiter-Glo ATP, 48 h; yeast lacking PDR1 and PDR3 efflux regulators; 0.32% of 310,000 active;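 active means every replicate shows inhibition above about 80%, whatever the replicate mean, limit read from the data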
TIM10 inh: growth inhibitors of isogenic TIM10 control yeast, primary screen, counter-screen for tim10-1 yeast inhibitor project, luminescence, uHTS; S. cerevisiae TIM10 strain growth, BacTiter-Glo luminescence, 24 h; inhibition, % at 10 µM; 1.4% of 330,000 active; AID 463195, 2010;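 active means inhibition of 40% or more at the single tested concentration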;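 further: wild-type TIM10 isogenic control strain grown at permissive 25 °C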
EBI2 antag: EBI2 receptor antagonists, beta-arrestin recruitment, primary screen, cell-based, luminescence, 7a,25-OHC stimulation, uHTS | AID 651636, 2012 | 7a,25-OHC stimulated | 0.81% of 360,000 active | inhibition, % at 5 µM | G-protein coupled receptor 183 (Homo sapiens), P32249; in the data active means inhibition above about 38%;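 further: enzyme fragment complementation signal reports receptor beta-arrestin coupling in cells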
Target sequence (P32249 whole entry, looked up, the tested form may be a part): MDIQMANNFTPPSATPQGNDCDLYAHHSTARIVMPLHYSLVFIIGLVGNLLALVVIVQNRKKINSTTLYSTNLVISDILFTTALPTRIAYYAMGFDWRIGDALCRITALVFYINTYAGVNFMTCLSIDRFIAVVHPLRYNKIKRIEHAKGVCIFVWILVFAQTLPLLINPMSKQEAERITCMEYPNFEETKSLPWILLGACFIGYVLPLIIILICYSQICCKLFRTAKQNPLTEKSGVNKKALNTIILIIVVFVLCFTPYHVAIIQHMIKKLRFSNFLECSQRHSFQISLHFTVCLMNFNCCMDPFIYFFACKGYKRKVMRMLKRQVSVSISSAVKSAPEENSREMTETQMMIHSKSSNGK
tim10-1 conf: growth inhibitors of tim10-1 mutant yeast, confirmation, single concentration, luminescence, S. cerevisiae | 56% of 7,400 active | inhibition, % at 20 µM | shares compounds with tim10-1 inh | S. cerevisiae tim10-1 ts strain growth, BacTiter-Glo, 24 h;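 active means inhibition of yeast growth at or above a set limit in either of two repeat tests at 20 µM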;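 further: tim10-1 mutant grown at permissive 25 °C to find synthetic lethal compounds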
TIM10 conf: growth inhibitors of wild-type TIM10 yeast, confirmation, counter-screen for tim10-1 synthetic lethality project, single concentration, luminescence, S. cerevisiae; shares compounds with TIM10 inh; S. cerevisiae tim10 strain growth, BacTiter-Glo luminescence, 24 h; inhibition, % at 10 µM; 63% of 4,600 active;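 active means inhibition of yeast growth at or above a set limit in either of two replicates at 10 µM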; further: this counterscreen used the strain with wild-type TIM10
tim23-1 confirm: tim23-1 mutant yeast growth inhibitors, confirmation, luminescence, single concentration | shares compounds with tim23-1 inh | S. cerevisiae tim23-1 growth, BacTiter-Glo luminescence, 24 h | inhibition, % at 20 µM | 83% of 4,400 active | AID 463218, 2010;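 active means inhibition above about 39% in either of two replicate wells at 20 µM, limit read from the data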;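 further: temperature-sensitive tim23-1 mutant grown at 25 °C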
Hits are given with their value; - = inactive; . = no result shown.

SMILES	SKKanGAS inh	tim10-1 inh	tim23-1 inh	PfHsp90 yeast 2	TIM10 inh	EBI2 antag	tim10-1 conf	TIM10 conf	tim23-1 confirm
CCCc1cc(=O)[nH]c(SCC(=O)Nc2ccc(N3CCCCC3)cc2)n1	.	-	-	-	-	-	.	.	.
Cc1ccc(S(=O)(=O)CCC(=O)Nc2sccc2C(N)=O)cc1	.	-	-	-	-	-	.	.	.
CC/C(C)=N/Nc1cccc([N+](=O)[O-])c1	-	-	-	-	-	-	.	.	.
CC(C)(C)OC(=O)N1CCC(c2cc(=O)n3[nH]cc(C(=O)NC4CCCC4)c3n2)CC1	-	-	-	-	-	-	.	.	.
CCN(c1ccccc1)c1nc(Cl)nc2c1cnn2C	.	.	.	.	.	-	.	.	.
O=S1(=O)C=C(Sc2nnc(-c3ccccc3)o2)c2ccccc21	-	94	57	111	91	47	92	91	85
Cc1cccc(-c2cc3nc4c(c(NCc5ccco5)n3n2)CCCC4)c1	-	53	54	-	-	-	34	.	56
COC1(C)CC2C(CC1OC(=O)c1cc([N+](=O)[O-])cc([N+](=O)[O-])c1)C2(C)C (configuration not stated)	-	60.0	65.0	-	63.3	-	61.0	62.0	68.0
CN1CCN(/N=C/c2ccc(N(c3ccccc3)c3ccccc3)cc2)CC1	-	49.6	76.3	-	-	-	-	.	-
COc1cccc2oc3ccc(C#Cc4ccccn4)cc3c(=O)c12	-	41.3	75.1	-	55.9	-	52.8	38.0	69.5
Cc1nc2ccccc2c2c(N)c3ccccc3n12	-	41	53	-	77	-	47	-	55
NNc1nc(-c2ccccc2)cc(-c2ccc(Br)cc2)n1	-	54.5	55.5	-	-	-	49.5	.	57.7
N/C(=N\OC(=O)c1ccc(Cl)cc1Cl)c1cccnc1	-	58.5	51.9	.	51.0	-	55.3	35.9	42.1
CC(C)n1c(-c2ccc(C(C)(C)C)cc2)n[nH]c1=S	-	43	-	-	44	-	35	46	.
COc1ccccc1/C=C/C(=O)NCCc1ccccn1	-	-	-	-	-	-	.	.	.
CCS(=O)(=O)NCc1ccc2[nH]c3c(c2c1)CCCC3	-	-	-	.	-	.	.	.	.
Cc1cccc(N=N/C(=C\O)C(=O)c2ccc(Br)cc2)c1	53	57	64	-	-	-	52	.	44
COc1ccc(NC(=O)c2cccn(CC=C(C)C)c2=O)cc1	-	-	-	-	-	-	.	.	.
Cc1ccc(S(=O)(=O)N2CCc3ccccc3C2)cc1	-	-	-	-	-	-	.	.	.
Cn1c(N2CCCC2)nc2c1c(=O)n(Cc1ccc(Cl)cc1)c(=O)n2C	-	55.0	52.7	-	55.8	-	40.5	35.4	59.5
O=C(CCSc1ccccc1Cl)Nc1cccc([N+](=O)[O-])c1	-	56	54	-	52	-	50	-	62
Cc1ccc2nc(C)cc(C(=O)OCC(=O)Nc3cccnc3Cl)c2c1	-	-	-	-	-	-	.	.	.
CCOC(=O)c1ccccc1N1C(=O)CSC1=S	-	49	-	-	48	-	-	45	.
COc1ccc(CN2C(=O)c3cccc4cccc2c34)cc1F	-	-	-	-	-	-	.	.	.
CCCn1cnc2cc(NC(=O)c3ccco3)ccc21	-	-	-	-	-	-	.	.	.
SMILES	SKKanGAS inh	tim10-1 inh	tim23-1 inh	PfHsp90 yeast 2	TIM10 inh	EBI2 antag	tim10-1 conf	TIM10 conf	tim23-1 confirm
CC(=O)c1ccc(NC(=O)Cc2cccs2)cc1	-	-	-	-	-	-	.	.	.
COc1ccc(S(=O)(=O)NNC(N)=S)cc1	-	-	-	-	-	-	.	.	.
CC(C)(C)c1nn2cnnc2n(/N=C/c2ccc(O)cc2)c1=O	-	-	-	-	-	-	.	.	.
O=C1/C(=C/c2cccc(F)c2)Oc2cc(O)ccc21	-	51.7	51.5	-	-	-	38.8	.	70.8
COc1ccc2[nH]c3c(=O)n4c(nc3c2c1)SCC4	-	45	-	-	40	-	37	-	.
CC(=O)Nc1nnc(C2=COCCO2)o1	-	-	-	.	-	-	.	.	.
Cc1c(C(=O)Nc2ccc(-c3nnc4n3CCCCC4)cc2)oc2ccc(Br)cc12	-	-	-	-	-	-	.	.	.
O=c1cc(CN2CCc3ccccc32)c2ccc(O)cc2o1	-	43.9	51.2	-	-	-	32.0	.	48.5
COc1ccc(/C=C/c2nc3ccccc3n2C)cc1	66	57	66	-	70	-	49	67	47
COc1ccc(CN(Cc2nc3ccccc3c(=O)[nH]2)C(=O)NC2CCCCC2)cc1	-	-	-	-	-	-	.	.	.
Cc1ccc(C(CC(=O)NCCCN(C)C)c2ccc(OC(C)C)cc2)cc1 (configuration not stated)	-	-	-	-	-	-	.	.	.
Cc1cc(=O)[nH]c(N/N=C/c2c(C)nn(-c3ccccc3)c2C)n1	-	-	-	-	-	-	.	.	.
NNc1nc(-c2ccccc2)c2cc(Br)ccc2n1	65.1	43.8	62.1	-	56.3	-	47.8	-	-
CCCCC[C@H](C)N1C[C@@H](COCc2ccccc2)Oc2cc(N3CC[C@@H](O)C3)ccc2S1(=O)=O	.	.	.	.	.	-	.	.	.
CC(C)(C)c1cc(NCCCn2ccnc2)n2ncc(-c3ccccc3)c2n1	-	50.6	60.2	-	-	-	29.9	.	59.3
COc1cccc(C(=O)Oc2c(CN3CCOCC3)cc(Cl)c3cccnc23)c1	-	43	51	.	44	-	34	-	48
N/C(=N\OC(=O)CCCc1ccccc1)c1ccc(Br)cc1	-	-	-	-	-	-	.	.	.
O=C(COC(=O)COc1ccc2c(c1)CCC2)Nc1ccccc1	.	-	-	-	-	-	.	.	.
